Experimental data from ChEMBL document CHEMBL1201862, “PubChem BioAssay data set” (2004).
In all, about 28,000 sequences went through this assay and about 1,300 (4.6%) were called active. Cut-off read from the data, not from the text of the source: active = GI50 up to about 1.1 µM and inactive = higher. For the sample, actives were picked, then their nearest neighbours and some sequences at random. Entries with a potency or affinity are not part of this list.

Each substance was assayed on MDA-N.

Substance | GI50
[Bis(aminomethyl)pentamethylenesilane]tetrachloropaltinum(IV), CHEMBL2146204 | 0.935 µM
[Bis(aminomethyl)pentamethylenesilane]dichloropaltinum(II), CHEMBL2146202 | 2.42 µM
[Bis(aminomethyl)dimethylsilane]tetrachloroplatinum(IV), CHEMBL2146190 | 15.9 µM
[Bis(aminomethyl)tetramethylenesilane]tetrachloropaltinum(IV), CHEMBL2146189 | 2.72 µM
CISPLATIN, CHEMBL11359 | 6.18 µM
[Bis(aminomethyl)tetramethylenesilane]dichloropaltinum(II), CHEMBL2146205 | 6.89 µM
